Results from PubChem BioAssay (NCATS).
Results filed as inconclusive are left out. The source holds several records for some structures; these can differ, active in one and inactive in another. Calls of active or inactive are those of the source. Calls follow the shape of the dose curve; as a rule, active = well fitted curve in the direction sought with a large enough effect; inconclusive = small, poorly fitted or top-dose-only effect, or another doubt; inactive = no such curve, though single readings can be large; an effect the other way counts as inactive or inconclusive.

Legend:
MCC-13 = assay: qHTS assay to identify novel small-molecules to repurpose for Merkel cell carcinoma treatment (AID 1296009); conditions: MCC and control cell lines, CellTiter-Glo viability, 72 h; series mostly up to 46 µM; also: nearly all actives have a fitted effect of over 60% in size
Outline: (§1)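 Cells were incubated with compound for 72 hr at 37 degree celsius before CellTiter-Glo addition. Luminescence was normalized with no-cell wells as full cytotoxicity and DMSO as baseline.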

MKL-1 = assay: as above; conditions: MCC and control cell lines, CellTiter-Glo viability, 72 h; series mostly up to 46 µM
Outline: as §1

MKL-2 = assay: as above; conditions: MCC and control cell lines, CellTiter-Glo viability, 72 h; series mostly up to 46 µM
Outline: as §1

NIH3T3 = assay: as above; conditions: MCC and control cell lines, CellTiter-Glo viability, 72 h; at 44.8 µM (top of the series) unless noted
Outline: as §1

UISO = assay: as above; conditions: MCC and control cell lines, CellTiter-Glo viability, 72 h; series mostly up to 46 µM
Outline: as §1

WaGa = assay: as above; conditions: MCC and control cell lines, CellTiter-Glo viability, 72 h; series mostly up to 46 µM
Outline: as §1

C33A = assay: Primary qHTS to identify gynecologic anti-cancer compounds using libraries of approved drugs and bioactive compounds (AID 1345084); conditions: Gynecologic cancer cell panel viability, ATPlite luminescence, 48 h; series mostly up to 57.5 µM; also: nearly all actives have a fitted effect of over 55% in size
Outline: (§2)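 Cells, 1,000 per well, were allowed to settle for 16 h at 37 C before compound addition. Five concentrations were tested for 48 h, and viability was read by ATPlite luminescence after 15 min at room temperature.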

CAOV3 = assay: as above; conditions: Gynecologic cancer cell panel viability, ATPlite luminescence, 48 h; series mostly up to 57.5 µM
Outline: as §2

CASKI = assay: as above; conditions: Gynecologic cancer cell panel viability, ATPlite luminescence, 48 h; series mostly up to 57.5 µM
Outline: as §2

MCC-26 = assay: qHTS assay to identify novel small-molecules to repurpose for Merkel cell carcinoma treatment (AID 1296009); conditions: MCC and control cell lines, CellTiter-Glo viability, 72 h; series mostly up to 46 µM; also: nearly all actives have a fitted effect of over 60% in size
Outline: as §1
% is scaled to controls: 0 for no effect and ±100 for the full control effect; potency is read from the fitted curve at half-maximal effect.

CCN(CC)C(=O)N[C@@H]1C=C2c3cccc4[nH]cc(c34)C[C@@H]2N(C)C1
inactive: Potency (MCC-13) | Potency (MKL-1) | Potency (MKL-2) | outcome (NIH3T3) | Potency (UISO) | Potency (WaGa) | Potency (C33A) | Potency (CAOV3) | Potency (CASKI)

NCC(CC(=O)O)c1ccc(Cl)cc1 (stereo not drawn)
inactive: activity change, negative = cytotoxicity (MCC-13) -6.05% [at 0.597 µM] | activity change, negative = cytotoxicity (MCC-26) -16.1% [at 0.597 µM] | activity change, negative = cytotoxicity (MKL-1) -6.57% [at 0.597 µM] | activity change, negative = cytotoxicity (MKL-2) -11.6% [at 0.597 µM] | activity change, negative = cytotoxicity (UISO) -4.03% [at 0.597 µM] | activity change, negative = cytotoxicity (WaGa) -6.81% [at 0.597 µM] | activity change, negative = cytotoxicity (C33A) 1.19% [at 0.462 µM] | activity change, negative = cytotoxicity (CAOV3) 8.76% [at 0.462 µM] | activity change, negative = cytotoxicity (CASKI) 17.3% [at 0.462 µM]

CN1C[C@H](CNC(=O)OCc2ccccc2)C[C@@H]2c3cccc4c3c(cn4C)C[C@H]21
inactive: Potency (MCC-13) | Potency (MCC-26) | Potency (C33A) | Potency (CASKI)

Oc1ccc(Cl)cc1Cc1ccccc1
active: Potency (MKL-2) 21.9 µM | Potency (UISO) 34.7 µM
inactive: Potency (MCC-13) | Potency (MCC-26) | Potency (MKL-1) | Potency (C33A) | Potency (CAOV3) | Potency (CASKI)

CC(C)=CCOc1c2occc2cc2ccc(=O)oc12
inactive: Potency (MCC-13) | Potency (MCC-26) | Potency (MKL-1) | Potency (MKL-2) | Potency (UISO) | Potency (WaGa) | Potency (C33A) | Potency (CAOV3) | Potency (CASKI)

Clc1ccc(COC(Cn2ccnc2)c2ccc(Cl)cc2Cl)cc1 (stereo not drawn)
23.7 µM (active) and inactive: Potency (MKL-1)
inactive: Potency (MCC-13) | Potency (WaGa)
active: Potency (UISO) 15 µM
21.1 µM (active) and inactive: Potency (MCC-26)

Nc1ccncc1
inactive: Potency (MCC-13) | Potency (MCC-26) | Potency (MKL-1) | Potency (MKL-2) | Potency (UISO) | Potency (WaGa) | Potency (C33A) | Potency (CAOV3) | Potency (CASKI)

CCN(C(C)=O)c1cccc(-c2ccnc3c(C#N)cnn23)c1
inactive: Potency (MCC-13) | Potency (MKL-1) | Potency (MKL-2) | outcome (NIH3T3) | Potency (UISO) | Potency (WaGa) | Potency (C33A) | Potency (CAOV3) | Potency (CASKI)

CC(C)CC(N(C)C)C1(c2ccc(Cl)cc2)CCC1 (stereo not drawn)
inactive: Potency (MCC-13) | Potency (MKL-1) | Potency (MKL-2) | outcome (NIH3T3) | Potency (UISO) | Potency (WaGa) | Potency (C33A) | Potency (CAOV3)

CC(=O)Nc1cc([As](=O)(O)O)ccc1O
inactive: Potency (MCC-13) | Potency (MKL-1) | Potency (MKL-2) | outcome (NIH3T3) | Potency (UISO) | Potency (WaGa) | Potency (C33A) | Potency (CAOV3) | Potency (CASKI)

COc1ccc2c(c1OC)CN1CCc3cc4c(cc3C1C2)OCO4 (stereo not drawn)
active: Potency (MKL-1) 11.9 µM | Potency (MKL-2) 20.9 µM | Potency (WaGa) 16.6 µM
inactive: Potency (MCC-13) | Potency (MCC-26) | Potency (CAOV3)

CC(C)(N)Cc1ccc(Cl)cc1
inactive: Potency (MCC-13) | Potency (MKL-1) | Potency (MKL-2) | outcome (NIH3T3) | Potency (UISO) | Potency (WaGa) | Potency (C33A) | Potency (CAOV3) | Potency (CASKI)

COc1ccc(C(CN(C)C)C2(O)CCCCC2)cc1 (stereo not drawn)
inactive: Potency (MCC-13) | Potency (MKL-1) | Potency (MKL-2) | outcome (NIH3T3) | Potency (UISO) | Potency (WaGa) | Potency (C33A) | Potency (CAOV3) | Potency (CASKI)

N[C@@H](Cc1ccc(Oc2cc(I)c(O)c(I)c2)c(I)c1)C(=O)O
inactive: Potency (MCC-13) | Potency (MCC-26) | Potency (MKL-1) | Potency (MKL-2) | Potency (UISO) | Potency (WaGa) | Potency (C33A) | Potency (CAOV3) | Potency (CASKI)

CCC1(C2=NCCN2)Cc2ccccc2O1 (stereo not drawn)
inactive: Potency (MCC-13) | Potency (MCC-26) | Potency (MKL-1) | Potency (MKL-2) | Potency (UISO) | Potency (WaGa) | Potency (C33A) | Potency (CAOV3) | Potency (CASKI)

NN=C(N)N
inactive: Potency (MCC-13) | Potency (MCC-26) | Potency (MKL-1) | Potency (MKL-2) | Potency (UISO) | Potency (WaGa) | Potency (C33A) | Potency (CAOV3) | Potency (CASKI)

Cn1c(CCCC(=O)O)nc2cc(N(CCCl)CCCl)ccc21
inactive: Potency (MCC-13) | Potency (MCC-26) | Potency (MKL-1) | Potency (UISO) | Potency (C33A) | Potency (CAOV3) | Potency (CASKI)
18.8 µM (active) and inactive: Potency (WaGa)

CCCN1CCC[C@@H]2Cc3[nH]ncc3C[C@H]21
inactive: Potency (MCC-13) | Potency (MKL-1) | Potency (MKL-2) | outcome (NIH3T3) | Potency (UISO) | Potency (WaGa) | Potency (C33A) | Potency (CAOV3) | Potency (CASKI)

CCC(C(N)=O)N1CCCC1=O (stereo not drawn)
inactive: Potency (MCC-13) | Potency (MKL-1) | Potency (MKL-2) | outcome (NIH3T3) | Potency (UISO) | Potency (WaGa) | Potency (C33A) | Potency (CAOV3) | Potency (CASKI)

COc1ccc(Cc2nccc3cc(OC)c(OC)cc23)cc1OC
inactive: Potency (MCC-13) | Potency (MCC-26) | Potency (MKL-1) | Potency (MKL-2) | Potency (UISO) | Potency (WaGa) | Potency (CAOV3)

CC(C)=CC1C(C(=O)OCc2cccc(Oc3ccccc3)c2)C1(C)C (stereo not drawn)
inactive: Potency (MCC-13) | Potency (MKL-1) | Potency (MKL-2) | outcome (NIH3T3) | Potency (UISO) | Potency (WaGa) | Potency (C33A) | Potency (CAOV3) | Potency (CASKI)

Oc1cc(Cl)ccc1Oc1ccc(Cl)cc1Cl
inactive: Potency (MCC-26) | Potency (CAOV3)
28.2 µM (active) and inactive: Potency (C33A)
39.8 µM (active) and inactive: Potency (CASKI)
44.2 µM (active) and inactive: Potency (MCC-13)
active: Potency (MKL-2) 24.8 µM | Potency (UISO) 44.2 µM | Potency (WaGa) 55.6 µM

O=[N+]([O-])c1cc([As](=O)(O)O)ccc1O
inactive: Potency (MCC-13) | Potency (MCC-26) | Potency (MKL-1) | outcome (NIH3T3) | Potency (UISO) | Potency (WaGa) | Potency (C33A) | Potency (CAOV3) | Potency (CASKI)

CC(=O)[C@H]1CC[C@H]2[C@@H]3CC[C@H]4C[C@H](O)CC[C@]4(C)[C@H]3C(=O)C[C@]12C
inactive: Potency (MCC-13) | Potency (MKL-1) | Potency (MKL-2) | outcome (NIH3T3) | Potency (UISO) | Potency (WaGa) | Potency (C33A) | Potency (CAOV3) | Potency (CASKI)

CN(C)[C@@H]1C(=O)C(C(N)=O)=C(O)[C@@]2(O)C(=O)C3=C(O)c4c(O)cccc4[C@@](C)(O)[C@H]3C[C@@H]12
inactive: Potency (MCC-13) | Potency (MCC-26) | Potency (MKL-1) | Potency (MKL-2) | Potency (UISO) | Potency (WaGa) | Potency (C33A) | Potency (CAOV3) | Potency (CASKI)

Cn1cc(C2=C(c3cn(C4CCN(Cc5ccccn5)CC4)c4ccccc34)C(=O)NC2=O)c2ccccc21
inactive: Potency (MCC-13) | Potency (MKL-1) | Potency (MKL-2) | outcome (NIH3T3) | Potency (UISO) | Potency (WaGa) | Potency (C33A) | Potency (CAOV3) | Potency (CASKI)

CNC(=O)N1N=C(c2ccc(N)cc2)c2cc3c(cc2CC1C)OCO3 (stereo not drawn)
active: Potency (MKL-2) 7.43 µM | Potency (WaGa) 16.6 µM
inactive: Potency (MKL-1) | Potency (C33A)

CN1CCN(C(=O)O[C@H]2c3nccnc3C(=O)N2c2ccc(Cl)cn2)CC1
inactive: Potency (MCC-13) | Potency (MKL-1) | Potency (MKL-2) | Potency (UISO) | Potency (WaGa) | Potency (C33A) | Potency (CAOV3) | Potency (CASKI)
